NLRP3 yeast inh – blocks the NALP3 inflammasome reconstituted in yeast; hit rate 0.39% among 330,000; Yeast reconstituted NLRP3/ASC/caspase-1, beta-gal luminescence, 24 h; inhibition, % at 10 µM;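 active means inhibition of 50% or more; inactive means inhibition below 50%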;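 further: plate controls were induced DMSO wells for no effect and uninduced yeast grown without galactose for full effect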
TIM10 inh – inhibits growth of TIM10 yeast strain; S. cerevisiae TIM10 strain growth, BacTiter-Glo luminescence, 24 h; inhibition, % at 10 µM; hit rate 1.4% among 330,000;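 active means inhibition of 40% or more at the single tested concentration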;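 further: wild-type TIM10 isogenic control strain grown at permissive 25 °C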
tim10-1 inh – growth inhibitors of tim10-1 mutant yeast. S. cerevisiae tim10-1 ts strain growth, BacTiter-Glo, 24 h. inhibition, % at 20 µM. hit rate 2.2% among 330,000;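 active means inhibition of at least 40%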;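 further: mutant grown at 25 °C; 0% = DMSO wells with yeast and 100% = wells holding no yeast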
CR mimetic SO – yeast age-related superoxide inhibition as caloric restriction mimetic. S. cerevisiae aged cells, superoxide DHE fluorescence; active compounds read low. AID 2690. superoxide response (% of plate mean), % at 10 µM. hit rate 0.18% among 330,000;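 active means superoxide response under a set limit, about three screen SD below normal, cut at about 65% in these data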;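 further: yeast aged for seven days with compound at 30 °C before DHE staining; 100% = average MFI of all compound-treated wells on the plate with controls excluded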
tim23-1 inh – growth inhibitors of tim23-1 mutant yeast; inhibition, % at 20 µM; hit rate 1.3% among 330,000; S. cerevisiae tim23-1 growth, BacTiter-Glo luminescence, 24 h; AID 463212;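 active means growth inhibition of the mutant yeast at or above 50%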;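 further: temperature-sensitive mutant grown at 25 °C; plate controls were DMSO-treated mutant yeast for no effect and medium wells lacking yeast for full effect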
tim10-1 confirm – confirmation of tim10-1 mutant yeast growth inhibitors | shares compounds with tim10-1 inh | S. cerevisiae tim10-1 ts strain growth, BacTiter-Glo, 24 h | inhibition, % at 20 µM | hit rate 56% among 7,400;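 active means inhibition of yeast growth at or above a set limit in either of two repeat tests at 20 µM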;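 further: tim10-1 mutant grown at permissive 25 °C to find synthetic lethal compounds; 0% = DMSO yeast wells and 100% = medium wells without yeast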
* marks the source's active call; other numbers are inactive results; / = no result shown. Rows were chosen to be rich in hits. Some 3.8% of all compounds tested hit in one or more screens of this group.

SMILES	NLRP3 yeast inh	TIM10 inh	tim10-1 inh	CR mimetic SO	tim23-1 inh	tim10-1 confirm
N=C(N)Sc1nc(N2CCCCC2)nc(N2CCCCC2)n1	-2	-1	7	91	4	/
Cc1cc(C(F)F)nn1CC(=O)N1CCSCC1	-2	-10	5	116	-3	/
O=C(COC(=O)c1ccc2ccccc2n1)c1ccccc1	18	6	9	88	17	/
S=C(Nc1cccnc1)NC1CCCCCCC1	8	32	50*	94	33	45*
N=C1C=CC=C2C1=NC1(CCCCC1)N2O	7	8	-1	92	12	/
CCOc1cc(C(=O)NC(=S)Nc2cccnc2)cc(OCC)c1OCC	6	20	43*	95	24	18
Cc1ccc(-n2cc(-c3ccc([N+](=O)[O-])cc3)[nH]c2=S)c(C)c1	4	40	46*	103	44	35*
O=C(C1CCN(c2ncnc3c2nc2n3CCCCC2)CC1)N1CCN(c2ccc(F)cc2)CC1	17	-63	44*	98	-28	-97
O=C(N1CCCCCC1)N1CCN(S(=O)(=O)c2cccc([N+](=O)[O-])c2)CC1	0	13	32	109	15	/
C=CCn1c(SCC(=O)NC2CCCC2)nc2c([nH]c3ccccc32)c1=O	23	4	8	104	1	/
CC/C(=N\Nc1ccccc1[N+](=O)[O-])c1ccc(O)cc1	41	40	57*	98	38	39*
CC(C)c1cc(-c2n[nH]c(=S)n2Cc2ccccc2)cs1	33	29	47*	87	35	27
COc1c(OC(C)=O)ccc(/C=C/c2ccc3ccccc3n2)c1[N+](=O)[O-]	16	40	48*	112	48	32*
COCCn1c(SCC(=O)Nc2nc(C)c(Cl)cc2Cl)nc2ccccc21	20	10	42*	103	7	13
CC(c1ccco1)N(C(=O)c1ccccc1F)c1ccccn1 (stereo unspecified)	5	11	13	116	13	/
CCOC(=O)CSc1nc2sc(C)c(C)c2c(=O)[nH]1	-6	25	29	93	25	/
Cc1ccc(-c2nc(-c3ccccn3)no2)cc1Cl	16	24	40*	101	44	15
CCCCNC(=O)/C(=C\c1ccc([N+](=O)[O-])o1)NC(=O)c1ccccc1	18	28	38	107	32	/
Cc1cc2nc(Cl)c(Cl)nc2cc1C	-16	-15	9	98	3	/
CCN1C(=O)C2(C(C#N)=C(N)Oc3c2c(C)nn3-c2ccccc2)c2ccccc21 (stereo unspecified)	0	33	64*	96	39	62*
CC1(c2ccc([N+](=O)[O-])cc2)NC(=O)NC1=O (stereo unspecified)	3	12	-14	100	-1	/
COc1ccc2oc3cc(C)[n+]([O-])c(-c4ccc(Br)cc4)c3c2c1	8	8	42*	92	33	24
Cc1ccccc1CC(=O)N1CCCC1	0	-4	-6	106	-9	/
COc1ccc([C@@H]2CC(=O)c3c(O)cc(O[C@@H]4OC(CO[C@@H]5OC(C)[C@H](O)[C@@H](O)[C@H]5O)[C@@H](O)[C@H](O)[C@H]4O)cc3O2)cc1O (stereo partly specified)	2	0	13	70	9	/
O=C1/C(=C/c2ccccn2)SC(=S)N1N1CCOCC1	15	11	12	95	13	/
COC(=O)CC1=NN(c2nc3ccccc3s2)C(=O)/C1=C/N(C)C	-12	-12	8	92	16	/
O=C(O)CSc1cc(C(F)(F)F)nc(-c2ccccn2)n1	0	6	6	107	3	/
Oc1ccc(/C=N/NC(=S)Nc2cccnc2)cc1	13	-7	13	106	2	/
CCc1nc2cc(Cl)c(Cl)cc2[nH]1	29	32	41*	114	27	37*
O=[N+]([O-])c1ccc(/C=C/c2ccc3cccc([N+](=O)[O-])c3n2)cc1	14	14	45*	82	26	25

Source: PubChem BioAssay (several laboratories)
